Test results as given in PubChem BioAssay (NCATS).
Activity calls are given as the source filed them. The call rests on the fitted dose curve; in most records, active means well fitted curve in the direction sought with a large enough effect; inconclusive means small, poorly fitted or top-dose-only effect, or another doubt; inactive means no such curve, though single readings can be large or run the other way.

assay: Cellular Toxicity (caspase-3) HUV-EC-C (AID 656); conditions: HUV-EC-C cells, caspase-3 activation (apoptosis), vehicle = 0, 100 µM tamoxifen = 100%; series mostly up to 92.2 µM; caspase-3 activation: at the top concentration
From the text: NIH Chemical Genomics Center [NCGC]
NIH Molecular Libraries Screening Centers Network [MLSCN]
National Institutes of Environmental Health Sciences [NIEHS]
National Toxicology Program [NTP]
We have developed a 1536-well cell-based assay for quantitative high throughput screening (qHTS) against a number of cell lines to determine in vitro caspase 3/7 of small molecules. This particular assay uses the HUV-EC-C cell line which is derived from normal human vascular endothelial cells.
NCGC Assay Protocol Summary:
The Caspase-Glo 3/7 assay (Promega) is a homogeneous method to measure caspase-3 and caspase-7 activities in cultured cells. The quantitation of caspase 3/7 activity is based on the cleavage of a peptide-aminoluciferin substrate. After caspase cleaves the substrate the free aminoluciferin is liberated and serves as the substrate of luciferase, which generates the light. The luminescent signal is proportional to amount of caspase 3/7 activity present.
Using the Caspase-Glo 3/7 assay, the amount of caspase 3/7 activity was measured in the HUV-EC-C cell line with complete culture medium following compound treatment for 16 hours. The assay was performed in opaque white 1536-well plates. In the screen, tamoxifen and doxorubicin were used as positive controls. Library compounds were measured for their ability to cause the activation of caspase 3/7 in the cell line, as reflected by an increase in luminescence signal, in a concentration-dependent manner. Data were normalized to the controls for basal activity (DMSO only) and 100% stimulation (100 uM tamoxifen). AC50 values were determined from concentration-response data modeled with the standard Hill equation.
qHTS protocol for caspase 3/7 assay in HUV-EC-C cell line
[Step] [Parameter] [Value] [Description]
1. Reagent; 5 uL; 1000 HUV-EC-C cells/well
2. Time; 5 hr; 37 °C incubation
4. Controls; 23 nL; Tamoxifen 0.23 uM to 100 uM & doxorubicin 7.0 pM to 100 uM
5. Time; 16 hr; 37 °C incubation
6. Reagent; 5 uL; Caspase-Glo 3/7 reagent
7. Time; 20 min; Room Temperature
8. Detection; Luminescence; Viewlux plate reader
Keywords: caspase 3/7, apoptosis, HUV-EC-C cell line, luminescence, NTPHTS, NTPHTS_NCGC, NIEHS, EPA, DSSTox, MLSMR, MLSCN, NIH Roadmap, qHTS, NCGC

Row | SMILES | caspase-3 activation | outcome
1 | c1ccc2ccccc2c1 | 0.23% (inactive) | –
2 | CCCCC | -0.0778% (inactive) | –
3 | NCCN | 8.95% (inactive) | –
4 | CO/N=C(/C(=O)N[C@@H]1C(=O)N2C(C(=O)O)=C(COC(N)=O)CS[C@H]12)c1ccco1 | -0.159% (inactive) | –
5 | C[C@H](CCC(=O)O)[C@H]1CC[C@H]2[C@@H]3CC[C@@H]4C[C@H](O)CC[C@]4(C)[C@H]3C[C@H](O)[C@]12C | 1.78% (inactive) | –
6 | C/C=C/C=C/C(=O)O | -3.05% (inactive) | –
7 | O.O.O.O.O.O.O.O=S(=O)([O-])[O-].[Co+2] | 1.15% (inactive) | –
8 | Oc1cccc(O)c1O | -4.73% (inactive) | –
9 | OCl | -3.4% (inactive) | –
10 | CC1=CC(=O)NS(=O)(=O)O1 | -0.585% (inactive) | –
11 | O=c1n(CC2CO2)c(=O)n(CC2CO2)c(=O)n1CC1CO1 (stereo unspecified) | -4.06% (inactive) | –
12 | OC[C@H]1O[C@@H]2O[C@H]3[C@H](O)[C@@H](O)[C@@H](O[C@H]4[C@H](O)[C@@H](O)[C@@H](O[C@H]5[C@H](O)[C@@H](O)[C@@H](O[C@H]6[C@H](O)[C@@H](O)[C@@H](O[C@H]7[C@H](O)[C@@H](O)[C@@H](O[C@H]1[C@H](O)[C@H]2O)O[C@@H]7CO)O[C@@H]6CO)O[C@@H]5CO)O[C@@H]4CO)O[C@@H]3CO | 0.599% (inactive) | –
13 | Cc1ccc(S(=O)(=O)O)cc1C | 12.4% (inactive) | –
14 | OCc1ccccc1 | 0.572% (inactive) | –
15 | CC(C)(C)CC(C)(C)c1ccc(OCCO)cc1 | 0.91% (inactive) | –
16 | CCCCO | – | inactive
17 | C[C@H](CCC(=O)O)[C@H]1CC[C@H]2[C@@H]3[C@H](O)C[C@@H]4C[C@H](O)CC[C@]4(C)[C@H]3C[C@H](O)[C@]12C | -0.367% (inactive) | –
18 | OB(O)O | 1.92% (inactive) | –

Row | SMILES | caspase-3 activation | outcome
19 | Nc1ccc(N=Nc2ccccc2)c(N)n1 | -4.37% (inactive) | –
20 | Oc1ccc(/C=C/c2cc(O)cc(O)c2)cc1 | -6.59% (inactive) | –
21 | OCC(O)CO | – | inactive
22 | NC(N)=O | -1.75% (inactive) | –
23 | CC[C@H]1OC(=O)[C@H](C)[C@@H](O[C@H]2C[C@@](C)(OC)[C@@H](O)[C@H](C)O2)[C@H](C)[C@@H](O[C@@H]2O[C@H](C)C[C@H](N(C)C)[C@H]2O)[C@](C)(O)C[C@@H](C)CN(C)[C@H](C)[C@@H](O)[C@]1(C)O | -3.09% (inactive) | –
24 | C[C@H]1O[C@@H](O[C@H]2[C@@H](O)C[C@H](O[C@H]3[C@@H](O)C[C@H](O[C@H]4CC[C@@]5(C)[C@H](CC[C@@H]6[C@@H]5C[C@@H](O)[C@]5(C)[C@@H](C7=CC(=O)OC7)CC[C@]65O)C4)O[C@@H]3C)O[C@@H]2C)C[C@H](O)[C@@H]1O | 1.52% (inactive) | –
25 | Cc1ncc[nH]1 | -2.13% (inactive) | –
26 | CC(C)O | 10.4% (inactive) | –
27 | ClC(Cl)Cl | 2.11% (inactive) | –
28 | [O-][N+](=Nc1ccccc1)c1ccccc1 | -2.02% (inactive) | –
29 | CO | 2.36% (inactive) | –
30 | Nc1ncnc2c1ncn2[C@H]1CC[C@@H](CO)O1 | -2.56% (inactive) | –
31 | Nc1nccs1 | 2.15% (inactive) | –
32 | CC/C=C\C/C=C\C/C=C\CCCCCCCC(=O)O | 4.09% (inactive) | –
33 | CCOC(C)OCC | -2.87% (inactive) | –
34 | COC(=O)c1ccccc1O | -3.67% (inactive) | –
35 | O=P(O)(O)O | 1.58% (inactive) | –
36 | CC1=CCC2CC1C2(C)C (stereo unspecified) | -5.18% (inactive) | –
